Reference: PubChem BioAssay (NCI)
Compounds without any hit were thinned out: in the full panel of roughly 79,000, 15% have a hit. Calls of active or inactive are those of the source. No stated cut-off is given here; in the data, active means growth inhibition above about 70%; inactive means the rest.

What was measured:
[1] = NCI Yeast Anticancer Drug Screen. Data for the rad50 strain (AID 155);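 further: 0% = growth of vehicle-only cultures of the same strain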; details: S. cerevisiae rad50 strain growth inhibition, stronger effect = higher value
Outline: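 Inhibition values express reduced yeast growth in compound-treated cultures relative to vehicle-treated controls.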

[2] = NCI Yeast Anticancer Drug Screen. Data for the mec2-1 strain (AID 157); details: S. cerevisiae mec2-1 strain, stronger effect = higher value
Outline: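 Using mec2-1 yeast: add compound, measure growth, express inhibition versus vehicle-treated cultures.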

[3] = NCI Yeast Anticancer Drug Screen. Data for the sgs1 mgt1 strain (AID 161);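 further: 0% = growth of cultures given vehicle only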; details: S. cerevisiae sgs1 mgt1 strain, stronger effect = higher value
Outline: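 Compounds are added to genetically altered yeast, and growth is compared with cultures given vehicle alone to give percent inhibition.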

[4] = NCI Yeast Anticancer Drug Screen. Data for the cln2 rad14 strain (AID 165);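 further: 0% = growth equal to vehicle treated cultures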; details: S. cerevisiae cln2 rad14 strain, stronger effect = higher value
Outline: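 Yeast strain cln2 rad14, bearing defects in cell cycle control and DNA repair, serves as the test system; values reflect growth inhibition compared with vehicle.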

[5] = NCI Yeast Anticancer Drug Screen. Data for the bub3 strain (AID 167); details: S. cerevisiae bub3 mutant strain, stronger effect = higher value
Outline: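 Steps: expose the mutant yeast strain to compound; grow alongside vehicle-treated cultures; measure growth; express inhibition against the vehicle cultures.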

[6] = NCI Yeast Anticancer Drug Screen. Data for the mlh1 rad18 strain (AID 175); details: S. cerevisiae mlh1 rad18 strain growth inhibition, stronger effect = higher value
Outline: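 Steps: expose repair-defective yeast to compound; measure growth; express inhibition against vehicle-treated controls.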

[7] = at 5.0 µM (retest, dose inferred, filed as 0.5)
[8] = at 50.0 µM (retest, dose inferred, filed as 5.0)

Measured: growth inhibition

CCN(CC)CCCNc1cccc2ccc(OC)nc12
inactive: [1]; [7] 1% | [1]; [8] 50% | [2]; [7] 0% | [2]; [8] 24% | [2]; at 50.0 µM 13% | [3]; [7] -9% | [3]; [8] 60% | [3]; at 50.0 µM 66% | [4]; [7] -1% | [4]; [8] 33% | [4]; at 50.0 µM 32.7% | [5]; [7] 2% | [5]; [8] 40% | [5]; at 50.0 µM 51.8% | [6]; [7] 4% | [6]; [8] 28% | [6]; at 50.0 µM 53.5%
active: [1]; at 50.0 µM 73.8%

O=C(O)c1cc2oc(-c3ccccc3)cc2[nH]1
inactive: [1]; [7] -11% | [2]; [7] -8% | [3]; [7] 7% | [3]; at 50.0 µM 47.9% | [4]; [7] -32% | [4]; [8] 34% | [4]; at 50.0 µM 69.8% | [5]; [7] -14% | [5]; [8] 51% | [6]; [7] -9%
active: [1]; [8] 71% | [1]; at 50.0 µM 72.5% | [2]; [8] 71% | [2]; at 50.0 µM 88.7% | [3]; [8] 74% | [5]; at 50.0 µM 83.8% | [6]; [8] 80% | [6]; at 50.0 µM 87.3%

Clc1nssc1=Nc1nonc1-c1ccccc1
active: [1]; [8] 99% | [1]; at 50.0 µM 88.7% | [2]; [8] 100% | [2]; at 50.0 µM 91.2% | [3]; [7] 86% | [3]; [8] 100% | [3]; at 50.0 µM 79.9% | [4]; [8] 96% | [5]; [7] 97% | [5]; [8] 99% | [5]; at 50.0 µM 79.7% | [6]; [8] 98% | [6]; at 50.0 µM 92.2%
inactive: [1]; [7] 59% | [2]; [7] 64% | [4]; [7] 68% | [4]; at 50.0 µM 48.6% | [6]; [7] 49%

CCOC(=O)c1ccc(N(CCC(O)CN=[N+]=[N-])S(=O)(=O)c2ccc(C)cc2)cc1 (stereo not given)
active: [6]; [8] 84%
inactive: [1]; [7] 9% | [1]; [8] 66% | [1]; at 50.0 µM 57% | [2]; [7] 11% | [2]; [8] 23% | [2]; at 50.0 µM 19.4% | [3]; [7] 18% | [3]; [8] 63% | [3]; at 50.0 µM 53.4% | [4]; [7] 0% | [4]; [8] 3% | [4]; at 50.0 µM 40.6% | [5]; [7] -4% | [5]; [8] 49% | [5]; at 50.0 µM 5.9% | [6]; [7] 29% | [6]; at 50.0 µM 55.1%

O=C(CC(=O)c1cc(Cl)ccc1O)c1cccnc1
inactive: [1]; [7] 2% | [1]; at 50.0 µM 68% | [2]; [7] 2% | [2]; [8] 49% | [2]; at 50.0 µM 17.9% | [3]; [7] 1% | [3]; at 50.0 µM 49.9% | [4]; [7] 7% | [4]; [8] 49% | [4]; at 50.0 µM -21.1% | [5]; [7] 4% | [5]; at 50.0 µM -16.1% | [6]; [7] 2% | [6]; at 50.0 µM 47%
active: [1]; [8] 95% | [3]; [8] 91% | [5]; [8] 94% | [6]; [8] 99%

CCC[n+]1ccnc2ccccc21
inactive: [1]; [7] 2% | [1]; [8] 2% | [1]; at 50.0 µM 15.3% | [2]; [7] -11% | [2]; [8] -1% | [2]; at 50.0 µM 8.3% | [3]; [7] -4% | [3]; [8] -10% | [3]; at 50.0 µM 27.9% | [4]; [7] 13% | [4]; [8] 4% | [4]; at 50.0 µM 11% | [5]; [7] -2% | [5]; [8] -5% | [5]; at 50.0 µM 19.6% | [6]; [7] -4% | [6]; [8] 14% | [6]; at 50.0 µM 22.9%

C=CCCCCCCCCC(=O)CCCCCCCCC=C
inactive: [1]; [7] 0% | [1]; [8] 2% | [1]; at 50.0 µM 7.6% | [2]; [7] -2% | [2]; [8] 3% | [2]; at 50.0 µM 9.2% | [3]; [7] -2% | [3]; [8] 0% | [3]; at 50.0 µM -3.35% | [4]; [7] 6% | [4]; [8] 3% | [4]; at 50.0 µM 58.8% | [5]; [7] -1% | [5]; [8] 4% | [5]; at 50.0 µM 14% | [6]; [7] -4% | [6]; [8] 1% | [6]; at 50.0 µM 5.75%

Cc1ccnc2ccc3ccccc3c12
inactive: [1]; [7] -142% | [1]; [8] 22% | [1]; at 50.0 µM -17.9% | [2]; [7] -48% | [2]; [8] -38% | [2]; at 50.0 µM -1% | [3]; [7] -63% | [3]; [8] -21% | [3]; at 50.0 µM 20.4% | [4]; [7] -62% | [4]; [8] -49% | [4]; at 50.0 µM 22.3% | [5]; [7] -67% | [5]; [8] -18% | [5]; at 50.0 µM 31% | [6]; [7] -138% | [6]; [8] -55% | [6]; at 50.0 µM 33.3%

c1ccc([P+](Cc2ccc(C[P+](c3ccccc3)(c3ccccc3)c3ccccc3)s2)(c2ccccc2)c2ccccc2)cc1
inactive: [1]; [7] 35% | [2]; [7] 33% | [3]; [7] 37% | [4]; [7] 17% | [4]; at 50.0 µM 67.4% | [5]; [7] 47% | [6]; [7] 43%
active: [1]; [8] 90% | [1]; at 50.0 µM 80% | [2]; [8] 96% | [2]; at 50.0 µM 80.3% | [3]; [8] 98% | [3]; at 50.0 µM 80.7% | [4]; [8] 77% | [5]; [8] 96% | [5]; at 50.0 µM 81% | [6]; [8] 96% | [6]; at 50.0 µM 75.8%

S=C(S)NCCN1CCNC1=S
active: [1]; [8] 76% | [3]; at 50.0 µM 80% | [5]; [8] 95% | [6]; [8] 78% | [6]; at 50.0 µM 77.1%
inactive: [1]; [7] 10% | [1]; at 50.0 µM 60.4% | [2]; [7] 5% | [2]; [8] 50% | [2]; at 50.0 µM 60.9% | [3]; [7] 5% | [3]; [8] 64% | [4]; [7] 2% | [4]; [8] 18% | [4]; at 50.0 µM -5.05% | [5]; [7] 14% | [5]; at 50.0 µM 63.8% | [6]; [7] 7%
